Where “and” joins values, the source holds several entries; their conditions need not be identical. Equal values may be shown once. A structure can be active in one record and inactive in another. Calls of active or inactive are those of the source. Unless noted, the call rests on the fitted dose curve; in most records, active means well fitted curve in the direction sought with a large enough effect in the repeat runs; inconclusive means weak or mixed curves; inactive means no such curve, though single readings can be large; an effect the other way counts as inactive or inconclusive.

Assay [1] is described as follows: qHTS assay to identify small molecule antagonists of the thyroid receptor (TR) signaling pathway - cell viability counter screen (AID 743064). Further: nearly all actives have a fitted effect of over 50% in size. Further: potency means the concentration at half of the fitted maximal effect. The method in brief:
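Viability of T3-stimulated (1 nM final) GH3.TRE-Luc cells is measured by CellTiter-Fluor fluorescence after 23.5 h compound exposure at 37 °C plus 30 min reagent incubation.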

Assay [2] in a line: qHTS assay to identify small molecule antagonists of the thyroid receptor (TR) signaling pathway (AID 743065). Further: nearly all actives have a fitted effect of over 55% in size. Further: potency means the concentration at half of the fitted maximal effect. The procedure, abridged:
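GH3.TRE-Luc rat pituitary cells carrying two TR response elements driving luciferase were plated for 4 h, given compound plus 1 nM T3 (final), and incubated 23.5 h at 37 C. ONE-Glo luminescence measured reporter inhibition; CellTiter-Fluor fluorescence tracked cytotoxicity.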

Assay [3] has as its system thyroid hormone receptor (rat, GH3 cells). Description: qHTS assay to identify small molecule agonists of the thyroid receptor (TR) signaling pathway (AID 743066; calls by dose curve).
A short description of assay [4]: qHTS assay to identify small molecule antagonists of the estrogen receptor alpha (ER-alpha) signaling pathway - cell viability counter screen (AID 743074; calls by dose curve; further: nearly all actives have a fitted effect of over 45% in size; further: potency means the concentration at half of the fitted maximal effect).
Assay [5] in a line: qHTS assay to identify small molecule antagonists of the estrogen receptor alpha (ER-alpha) signaling pathway using the BG1 cell line - cell viability counter screen (AID 743081).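 Further: compound given together with 17beta-estradiol as the ER stimulus; nearly all actives have a fitted effect of over 45% in size.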 Further: potency means the concentration at half of the fitted maximal effect.
The nature of assay [6]: qHTS assay to identify small molecule that activate the aryl hydrocarbon receptor (AhR) signaling pathway - cell viability counter screen (AID 743086). Further: nearly all actives have a fitted effect of over 45% in size. Further: potency means the concentration at half of the fitted maximal effect. The procedure, abridged: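 HepG2-AhR-luc (HG2L7.5c1) cells, 4000/well, were preincubated 5 h at 37C, exposed to compound in qHTS format for 24 hr at 37C, then given CellTiter-Fluor for 30 min; viability was read as fluorescence in the reporter wells.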

The nature of assay [7]: qHTS assay to identify small molecule antagonists of the peroxisome proliferator-activated receptor gamma (PPARg) signaling pathway - cell viability counter screen (AID 743194). Further: nearly all actives have a fitted effect of over 55% in size. Further: potency means the concentration at half of the fitted maximal effect. The procedure, abridged: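 PPARg-UAS-bla HEK293H cells were plated, rested 5 h at 37 C, then treated with compounds plus rosiglitazone (50 nM final) for 17 h at 37 C; viability was then read by CellTiter-Glo luminescence after 30 min at room temperature.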

A short description of assay [8]: qHTS assay for small molecule agonists of the antioxidant response element (ARE) signaling pathway (AID 743202; active means well fitted activation curve with a large enough effect in the signal ratio in the repeat runs, not every such curve was filed as active; inconclusive means weak or mixed curves, or effect the other way; inactive means no such curve, though single readings can be large or run the other way; the % refers to the signal ratio; further: potency means the concentration at half of the fitted maximal effect). The method in brief:
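Steps: seed ARE-bla HepG2 cells (2,000/well); incubate 5 h at 37 C; add compounds by pin tool; incubate 16 h at 37 C; add FRET substrate; read fluorescence after 2 h at RT.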

A short description of assay [9]: qHTS assay for small molecule agonists of the antioxidant response element (ARE) signaling pathway - cell viability counter screen (AID 743203; calls by dose curve; further: nearly all actives have a fitted effect of over 55% in size; further: potency means the concentration at half of the fitted maximal effect). The procedure, abridged:
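Luminescence read-out (CellTiter-Glo, 30 min at room temperature) measured cell viability in the same wells as the ARE beta-lactamase reporter. HepG2 ARE-bla cells were treated with compounds for 16 hrs at 37C/5% CO2.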

The next assay addresses Aromatase (Homo sapiens) (UniProt P11511). The experiment in a line: qHTS assay to identify aromatase inhibitors (AID 743083). Further: nearly all actives have a fitted effect of over 55% in size. Further: potency means the concentration at half of the fitted maximal effect.
Assay [10] is described as follows: qHTS assay to identify aromatase inhibitors - cell viability counter screen (AID 743084). Further: potency means the concentration at half of the fitted maximal effect.
Assay [11] addresses Aryl hydrocarbon receptor (Homo sapiens) (UniProt P35869). Description: qHTS assay to identify small molecule that activate the aryl hydrocarbon receptor (AhR) signaling pathway (AID 743085).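 Further: HG2L7.5c1 human HepG2 liver cells with stably integrated DRE-driven firefly reporter; nearly all actives have a fitted effect of over 15% in size.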 The procedure, abridged:
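A multiplexed format paired cell viability (CellTiter-Fluor fluorescence) with AhR-dependent luciferase output (ONE-Glo luminescence) in the same wells of HepG2 DRE-luc cells after 24 h compound exposure at 37C.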

Assay [12] has as its target Peroxisome proliferator-activated receptor gamma (Homo sapiens) (UniProt P37231). Description: qHTS assay to identify small molecule agonists of the peroxisome proliferator-activated receptor gamma (PPARg) signaling pathway (AID 743094; active means well fitted activation curve with a large enough effect in the signal ratio in the repeat runs, not every such curve was filed as active; inconclusive means weak or mixed curves, or effect the other way; inactive means no such curve, though single readings can be large or run the other way; the % refers to the signal ratio). The method in brief:
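HEK293H PPARg-bla cells, 5 h settle at 37C/5% CO2; compound (DMSO) 17 h, 37C; B/G FRET substrate 1 h RT; fluorescence intensity read-out. qHTS format.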

The target is the same in assay [13]. Description: qHTS assay to identify small molecule antagonists of the peroxisome proliferator-activated receptor gamma (PPARg) signaling pathway (AID 743191; calls by dose curve; further: nearly all actives have a fitted effect of over 30% in size; further: potency means the concentration at half of the fitted maximal effect). The method in brief:
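GeneBLAzer PPARg UAS-bla HEK293H cells carrying a UAS-driven beta-lactamase reporter were plated at 3000 cells/well, preincubated 5 h at 37C, then given compound for 17 h at 37C; LiveBLAzer B/G FRET substrate was read after 1 h at room temperature.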

Assay [14] is described as follows: qHTS assay for small molecule activators of the heat shock response signaling pathway - cell viability counter screen (AID 743209). Further: nearly all actives have a fitted effect of over 50% in size. Further: potency means the concentration at half of the fitted maximal effect. The procedure, abridged: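 HSE-bla HeLa; 1500 cells/well; overnight 37 C, 5% CO2; compound 5 h 37 C; LiveBLAzer B/G substrate 2.5 h RT; CellTiter-Glo 30 min RT; luminescence.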
A short description of assay [15]: qHTS assay for small molecule activators of the heat shock response signaling pathway (AID 743210; active means well fitted activation curve with a large enough effect in the signal ratio in the repeat runs, with a control signal flat, not every such curve was filed as active; inconclusive means weak or mixed curves; the % refers to the signal ratio;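 further: HeLa cells with beta-lactamase reporter driven by heat shock elements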). The method in brief: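 Activation of heat shock element-controlled beta-lactamase expression is measured in HeLa cells by LiveBLAzer FRET fluorescence, with compound exposure lasting 5 h at 37 C and substrate loading 2.5 h at room temperature.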
Assay [16] has as its target Estrogen receptor (Homo sapiens) (UniProt P03372). Description: qHTS assay to identify small molecule agonists of the estrogen receptor alpha (ER-alpha) signaling pathway (AID 743075; calls by dose curve).
Assay [17] has the same target. Description: qHTS assay to identify small molecule agonists of the estrogen receptor alpha (ER-alpha) signaling pathway using the BG1 cell line (AID 743079). Further: nearly all actives have a fitted effect of over 20% in size. Further: potency means the concentration at half of the fitted maximal effect. The settings on record: BG1Luc4E2 cells, ERE-luciferase agonist, 22 h; activation: at 70.3 µM (top of the series).
For assay [18] the target is unchanged. Description: qHTS assay to identify small molecule antagonists of the estrogen receptor alpha (ER-alpha) signaling pathway (AID 743069; active means well fitted curve in the direction sought with a large enough effect in the signal ratio in the repeat runs, not every such curve was filed as active; inconclusive means weak or mixed curves, or effect the other way; inactive means no such curve, though single readings can be large or run the other way; the % refers to the signal ratio; further: potency means the concentration at half of the fitted maximal effect). The method in brief:
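Screening used a UAS-driven beta-lactamase reporter integrated into HEK293 cells expressing ER-alpha, stimulated with 17beta-estradiol alongside test compounds over 18 hr at 37C; signal came from LiveBLAzer B/G FRET fluorescence.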

The nature of assay [19]: qHTS assay to identify small molecule antagonists of the estrogen receptor alpha (ER-alpha) signaling pathway using the BG1 cell line (AID 743080; calls by dose curve;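 further: BG1 cells stimulated with 17beta-estradiol alongside compound; nearly all actives have a fitted effect of over 25% in size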; further: potency means the concentration at half of the fitted maximal effect). The settings on record: BG1Luc4E2 ERE-luciferase antagonist mode, luminescence; activity change, negative = inhibition: at 70.3 µM (top of the series). The method in brief: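 Luciferase inhibition measured with ONE-Glo after 30 min at RT in BG1Luc4E2 cells given test compounds and 17beta-estradiol for 21.5 h at 37 C; CellTiter-Fluor viability read in the same wells beforehand.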

Aryl hydrocarbon receptor (Homo sapiens), sequence (P35869 whole entry, looked up): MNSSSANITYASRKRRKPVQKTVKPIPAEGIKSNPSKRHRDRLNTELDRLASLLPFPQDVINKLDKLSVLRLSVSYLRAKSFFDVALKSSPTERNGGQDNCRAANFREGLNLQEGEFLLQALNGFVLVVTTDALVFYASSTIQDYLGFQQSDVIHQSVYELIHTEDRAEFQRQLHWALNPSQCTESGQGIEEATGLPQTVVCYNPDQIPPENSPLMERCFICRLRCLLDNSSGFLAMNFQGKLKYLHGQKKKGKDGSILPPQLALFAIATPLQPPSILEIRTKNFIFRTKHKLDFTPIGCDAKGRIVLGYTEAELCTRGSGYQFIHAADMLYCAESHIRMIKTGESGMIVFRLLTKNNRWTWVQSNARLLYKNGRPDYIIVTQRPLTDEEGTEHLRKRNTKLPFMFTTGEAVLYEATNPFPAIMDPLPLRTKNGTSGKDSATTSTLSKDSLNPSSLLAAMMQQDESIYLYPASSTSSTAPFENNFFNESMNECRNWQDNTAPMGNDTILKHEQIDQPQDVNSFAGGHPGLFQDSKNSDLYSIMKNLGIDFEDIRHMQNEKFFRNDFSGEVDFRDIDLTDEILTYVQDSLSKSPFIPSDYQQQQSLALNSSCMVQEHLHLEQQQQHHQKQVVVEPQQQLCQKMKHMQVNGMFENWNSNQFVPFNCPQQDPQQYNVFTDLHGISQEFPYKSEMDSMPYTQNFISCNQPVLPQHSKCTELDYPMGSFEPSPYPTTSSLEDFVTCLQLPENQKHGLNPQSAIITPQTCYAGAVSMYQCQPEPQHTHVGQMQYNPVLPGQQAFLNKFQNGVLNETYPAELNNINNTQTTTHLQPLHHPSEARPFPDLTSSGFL
Peroxisome proliferator-activated receptor gamma (Homo sapiens), sequence (P37231 whole entry, looked up): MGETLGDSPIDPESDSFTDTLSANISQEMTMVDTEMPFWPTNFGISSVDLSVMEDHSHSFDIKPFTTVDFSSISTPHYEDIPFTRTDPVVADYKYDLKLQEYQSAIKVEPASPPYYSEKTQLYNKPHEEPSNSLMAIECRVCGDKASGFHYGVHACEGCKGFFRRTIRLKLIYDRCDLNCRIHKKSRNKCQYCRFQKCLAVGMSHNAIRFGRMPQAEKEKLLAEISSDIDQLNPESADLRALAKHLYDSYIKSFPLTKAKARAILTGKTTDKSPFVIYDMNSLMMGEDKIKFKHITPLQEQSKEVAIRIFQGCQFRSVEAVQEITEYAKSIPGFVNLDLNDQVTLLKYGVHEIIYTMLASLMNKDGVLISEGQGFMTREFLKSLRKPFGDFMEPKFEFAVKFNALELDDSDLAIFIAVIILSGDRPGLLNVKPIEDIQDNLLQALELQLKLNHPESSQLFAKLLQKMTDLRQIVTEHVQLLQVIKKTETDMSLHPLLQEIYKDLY
Estrogen receptor (Homo sapiens), sequence (P03372 whole entry, looked up): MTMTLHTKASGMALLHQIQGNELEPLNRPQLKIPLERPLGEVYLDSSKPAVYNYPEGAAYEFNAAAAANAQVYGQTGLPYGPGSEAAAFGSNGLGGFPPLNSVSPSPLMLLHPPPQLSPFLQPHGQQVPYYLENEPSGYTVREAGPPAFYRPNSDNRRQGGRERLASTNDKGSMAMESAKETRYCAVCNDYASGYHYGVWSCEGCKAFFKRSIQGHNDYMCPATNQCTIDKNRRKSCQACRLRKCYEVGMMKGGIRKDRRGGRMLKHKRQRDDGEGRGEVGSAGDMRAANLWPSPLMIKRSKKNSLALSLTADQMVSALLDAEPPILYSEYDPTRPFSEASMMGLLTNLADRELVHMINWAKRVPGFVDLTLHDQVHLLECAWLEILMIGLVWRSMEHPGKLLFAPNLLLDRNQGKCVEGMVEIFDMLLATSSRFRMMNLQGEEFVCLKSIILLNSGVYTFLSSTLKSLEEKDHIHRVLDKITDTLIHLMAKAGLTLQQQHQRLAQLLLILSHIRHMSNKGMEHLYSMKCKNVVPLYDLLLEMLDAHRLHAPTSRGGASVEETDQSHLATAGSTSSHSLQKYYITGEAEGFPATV
Aromatase (Homo sapiens), sequence (P11511 whole entry, looked up): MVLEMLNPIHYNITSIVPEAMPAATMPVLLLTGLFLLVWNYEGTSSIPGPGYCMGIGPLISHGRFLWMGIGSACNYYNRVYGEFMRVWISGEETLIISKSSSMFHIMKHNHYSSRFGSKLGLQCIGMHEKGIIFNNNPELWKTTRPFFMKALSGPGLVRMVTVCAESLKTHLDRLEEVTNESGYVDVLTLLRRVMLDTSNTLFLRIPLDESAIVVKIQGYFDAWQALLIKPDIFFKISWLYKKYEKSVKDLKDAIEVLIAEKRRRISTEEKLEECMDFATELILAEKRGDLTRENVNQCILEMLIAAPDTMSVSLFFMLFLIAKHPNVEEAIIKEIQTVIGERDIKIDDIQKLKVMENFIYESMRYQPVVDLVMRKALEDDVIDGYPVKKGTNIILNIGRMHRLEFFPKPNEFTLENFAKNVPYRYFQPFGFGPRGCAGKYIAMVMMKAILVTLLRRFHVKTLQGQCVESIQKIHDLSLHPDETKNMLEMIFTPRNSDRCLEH

With `COC(=O)[C@]1(C)CCC[C@@]2(C)[C@H]1CC=C1C=C(C(C)C)CC[C@@H]12`, the Potency was 48.6 µM (active) in assay [1], 43.3 µM (active) in [2], 54.9 µM (active) in [7] and 61.1 µM (active) in assay [8]. Besides, the Potency entry in [3], in [4], in assay [5], in assay [6] and in [9] was “inactive” in each case.

For `CC1(C)C(=O)N(Br)C(=O)N1Br`, the Potency result (in assay [1]; in assay [2]; in [3]; in [4]; in assay [5]; with Aromatase (Homo sapiens)) was “inactive” in each case. Moreover, the Potency entry in [10], in assay [11], in [12], in [13], in assay [7] and in assay [8] was “inactive” throughout. Besides, the Potency entry in [9], in [14] and in assay [15] was “inactive” throughout.

Consider `C=CC(=O)OCC(O)COc1ccccc1` (stereo not drawn), for which the Potency in assay [1] is 54.5 µM (active); in assay [2], 48.6 µM (active); with Aromatase (Homo sapiens) it was 68.6 µM (active); in assay [10], 61.1 µM (active); in assay [14], 4.9 µM (active). Moreover, the Potency entry in assay [3], in assay [4], in assay [16], in [17], in assay [5] and in [11] was “inactive” in each case. In assay [6], the Potency result was “inactive”.

Consider `C=CCCCCCCC=C`, for which the Potency entry (in assay [1]; in assay [2]; in [3]; in [4]; in assay [5]; with Aromatase (Homo sapiens)) was “inactive” in each case. Besides, the Potency result in [10], in [11], in assay [6], in assay [7] and in assay [9] was “inactive” throughout. Moreover, the Potency in assay [14] was 49.1 µM (active).

Turning to `O=Cc1ccc(F)cc1`, the Potency entry in [1], in assay [2], in assay [3], in [18], in assay [4] and in assay [16] was “inactive” in each case. Moreover, the Potency result (in assay [17]; in assay [19]; in assay [5]; with Aromatase (Homo sapiens); in assay [10]; in assay [11]) was “inactive” throughout. Moreover, the Potency result in assay [6], in [12], in assay [13], in assay [7], in assay [9] and in assay [14] was “inactive” in each case. For the same compound, the Potency result in assay [15] is “inactive”.

Take `CCCSS/C(CCO)=C(\C)N(C=O)Cc1cnc(C)nc1N`: the Potency in assay [1] is 26.6 µM (active); in assay [2], 23.7 µM (active); with Aromatase (Homo sapiens), 26.6 µM (active). Further, the Potency result in assay [3], in assay [18], in assay [4], in assay [16], in [17] and in assay [19] was “inactive” in each case. The Potency result in assay [5], in assay [10], in assay [11], in [6], in assay [7] and in [8] was “inactive” throughout. Moreover, the Potency result in [9] and in assay [14] was “inactive” each time.

Turning to `O=C1c2c(O)ccc([N+](=O)[O-])c2C(=O)c2c([N+](=O)[O-])ccc(O)c21`, the Potency in assay [1] is 6.8 µM (active); in assay [2], 6.8 µM (active); in assay [4], 38.5 µM (active); in assay [5], 30.4 µM (active); with Aromatase (Homo sapiens), 6.06 µM (active); in [10] it was 9.6 µM (active). Moreover, the Potency in [6] was 19.2 µM (active); in [13], 6.85 µM (active); in assay [7], 8.63 µM (active); in assay [9], 3.82 µM (active); in assay [14], 10.9 µM (active). Also, the Potency entry in assay [3] and in [11] was “inactive” in each case.

On to `CCOC(=O)N1CCC(=C2c3ccc(Cl)cc3CCc3cccnc32)CC1`, for which the Potency is 26.6 µM (active) and 27.3 µM (active) in assay [1]; 11.9 µM (active) and 9.69 µM (active) in assay [2]; 26.8 µM [inconclusive] (active) in [18]; “inactive and 61.1 µM (active)” in assay [19]; 49 µM (active) and 26.6 µM (active) in assay [7]; 30.6 µM (active) in assay [9]. Besides, the Potency result in assay [3], in assay [4], in assay [16], in [5], in [10] and in assay [14] was “inactive” throughout.

Turning to `Nc1cc(Cl)c([N+](=O)[O-])cc1O`, the Potency is 60.6 µM (active) in assay [1] and 30.4 µM (active) in [10]. Also, the Potency result in assay [2], in [3], in assay [18], in assay [4], in assay [16] and in assay [17] was “inactive” in each case. Besides, the Potency entry (in [19]; with Aromatase (Homo sapiens); in assay [7]; in assay [9]; in [14]; in assay [15]) was “inactive” each time.

As to `CCCCCCCCCCCCCOP(=O)(O)O`, the Potency entry in [1], in [2], in assay [3], in [4], in assay [16] and in [17] was “inactive” throughout. For the same compound, the Potency entry in assay [19], in assay [5], in assay [10], in assay [11] and in assay [6] was “inactive” in each case. For the same compound, the Potency in assay [7] was 43.6 µM (active); in assay [9] it was 43.3 µM (active); in assay [14], 34.7 µM (active).

Take `CCc1ccc(O)c(C(C)(C)C)c1`: the Potency in assay [1] is 54.5 µM (active); in [2] it was 61.1 µM (active); in [17], 27.3 µM (active); with Aromatase (Homo sapiens), 68.6 µM (active). For the same compound, the Potency entry in assay [3], in [18], in [4], in [19], in [5] and in assay [11] was “inactive” in each case. In addition, the Potency result in assay [6], in assay [12] and in assay [14] was “inactive” in each case.

As for `COC(=O)NCCC[Si](OC)(OC)OC`, the Potency result (in assay [1]; in assay [2]; in [3]; in assay [4]; in assay [5]; with Aromatase (Homo sapiens)) was “inactive” in each case. Moreover, the Potency entry in [10], in [11], in assay [6], in assay [12], in [7] and in assay [9] was “inactive” each time. In addition, the Potency result in [14] was “inactive”.

In the case of `Cn1cnc2ncnc(N)c21`, the Potency entry in assay [1], in [2], in [3], in [18], in assay [4] and in [16] was “inactive” each time. The Potency result (in [17]; in assay [19]; in assay [5]; in the assay with Aromatase (Homo sapiens); in assay [10]; in assay [11]) was “inactive” throughout. In addition, the Potency entry in [6], in [12], in assay [7], in [8], in assay [9] and in assay [14] was “inactive” each time. Further, the Potency entry in [15] is “inactive”.

As to `CCC(=O)OCCc1ccccc1`, the Potency entry in assay [1], in [2], in assay [3], in assay [18], in assay [4] and in assay [16] was “inactive” throughout. In addition, the Potency result in [17], in assay [19], in assay [5], in assay [10], in assay [11] and in assay [6] was “inactive” each time. Besides, the Potency entry in [12], in assay [13], in assay [7] and in assay [9] was “inactive” each time.

These data come from PubChem BioAssay (Tox21).
